SRC1 TRFRET art = TR-FRET detection interference compounds, primary screen, artefact control for PPARgamma SRC-1 recruitment agonists, biochemical, TR-FRET emission ratio. TR-FRET detection artefact counter-screen; hits give high values. hit rate 0.34% among 99,000. TR-FRET ratio at 8 µM; in the data active = TR-FRET ratio above about 2300
PPARg SRC1 recr = PPARgamma agonists recruiting SRC-1 coactivator, primary screen, biochemical. Peroxisome proliferator-activated receptor gamma (Homo sapiens), P37231. PPARgamma-SRC-1 coactivator recruitment biochemical assay. activation, % at 8 µM. hit rate 0.41% among 200,000. AID 631, 2007; in the data active = activation above about 19%;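 note: 0% = DMSO and 100% = reference agonist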
Target sequence (P37231 whole entry, looked up): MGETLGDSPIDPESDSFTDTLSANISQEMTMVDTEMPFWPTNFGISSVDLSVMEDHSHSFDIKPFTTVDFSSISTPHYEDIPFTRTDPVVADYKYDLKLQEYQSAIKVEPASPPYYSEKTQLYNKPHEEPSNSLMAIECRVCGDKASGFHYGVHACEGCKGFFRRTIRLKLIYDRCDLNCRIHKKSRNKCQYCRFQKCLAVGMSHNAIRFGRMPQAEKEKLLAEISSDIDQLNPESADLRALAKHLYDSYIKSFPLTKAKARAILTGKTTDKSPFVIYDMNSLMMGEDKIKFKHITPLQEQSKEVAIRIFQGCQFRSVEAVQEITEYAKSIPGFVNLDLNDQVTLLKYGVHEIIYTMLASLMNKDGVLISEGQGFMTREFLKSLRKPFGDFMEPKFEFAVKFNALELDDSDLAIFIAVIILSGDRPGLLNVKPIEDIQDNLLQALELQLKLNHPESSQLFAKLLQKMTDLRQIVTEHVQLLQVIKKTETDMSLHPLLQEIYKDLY
PPARg SRC2 recr = agonists of PPARg-SRC-2 recruitment, primary screen, biochemical, HTS; hit rate 0.34% among 200,000; activation, % at 8 µM; Peroxisome proliferator-activated receptor gamma (Homo sapiens), P37231; PPARgamma LBD-SRC-2 recruitment; in the data active = activation above about 22%;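 note: 0% = vehicle and 100% = reference agonist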
SRC2 TRFRET art = TR-FRET signal artefacts, primary screen, artefact control for PPARgamma SRC-2 agonist project, biochemical | TR-FRET artefact counter-screen; hits give high values | TR-FRET ratio at 8 µM | hit rate 0.4% among 200,000
SRC3 TRFRET art = TR-FRET detection interference compounds, artefact control for PPARgamma SRC-3 recruitment agonists, biochemical, TR-FRET ratio | AID 1048, 2008 | TR-FRET artefact counter-screen, PPARgamma/SRC-3 format; hits give high values | TR-FRET ratio at 8 µM | hit rate 0.39% among 99,000
PPARg SRC-3 ag = PPARgamma agonists recruiting SRC-3 coactivator, primary screen, biochemical; biochemical PPARgamma/SRC-3 coactivator recruitment assay; activation, % at 8 µM; hit rate 0.26% among 200,000; AID 731, 2007; in the data active = activation above about 23%;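 note: 0% = DMSO and 100% = reference agonist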
Active calls of the source: *; . = not tested or not shown. Sampled rows, rich in hits. Any-hit rate of the full collection: about 0.84%. Cut-off read from the data, not from the text of the source, unless noted: active = TR-FRET ratio above about 2000; inactive = the rest.

SMILES	SRC1 TRFRET art	PPARg SRC1 recr	PPARg SRC2 recr	SRC2 TRFRET art	SRC3 TRFRET art	PPARg SRC-3 ag
COc1ccc(OC)c(/C=N\NC(=O)CC(=O)NCCc2ccccc2)c1	2318*	6.6	9.5	1584	1704	4.3
COc1ccc(-c2n(Cc3ccccc3)c3ccccc3[n+]2Cc2ccccc2)cc1	1629	-3.8	-2.5	1436	1655	0.2
Cc1csc(NC(=O)c2cc3c(C)nn(Cc4ccccc4Cl)c3s2)n1	1770	2.8	-8.5	1418	1601	-0.6
O=C(Nc1nc(-c2cccs2)cs1)c1cccc(S(=O)(=O)N2CCCCCC2)c1	.	3.1	2.3	2098*	.	-1.0
CCC(C)NC(=O)Cc1c(OC)ccc2cc(Br)ccc12 (centres undefined)	2168	18.9	13.6	2014*	1936	7.9
CC(C)(O)C#Cc1ccc(CN2CCN(C3CCCCC3)C(CCO)C2)cc1 (centres undefined)	2568*	24.3*	1.5	1582	1573	-1.8
COc1cccc(C2=NCCc3cc4c(cc32)OCO4)c1OC	1702	2.2	4.6	1481	1576	1.2
O=C(Nc1nc(-c2ccncc2)cs1)c1ccc(S(=O)(=O)N2CCOCC2)cc1	.	5.4	-2.9	1646	.	6.3
CC(C)(C)c1ccc(OCc2ccc(C(=O)N3CCOCC3)o2)cc1	1474	-1.8	25.2*	2010*	1710	2.6
O=C(c1nc2ccccn2c1CN1CCCC(OCc2ccccc2)C1)N1CCCC1 (centres undefined)	2052	-5.1	0.7	1537	1711	5.1
Cn1c(C(=O)N2CCOCC2)cnc1Sc1ncc(C(F)(F)F)cc1Cl	.	-1.1	21.8*	1743	.	10.1
COCCCN1C(=O)C(O)=C(C(=O)c2ccco2)C1c1ccc(Br)cc1 (centres undefined)	.	13.7	21.6	1860	.	21.6
Cc1ccc(C(=O)COC(=O)CCc2ccc(S(=O)(=O)N3CCCCC3)cc2)cc1	1746	-3.9	3.6	1599	1429	-1.3
Cc1ccc(-c2nnc(NCc3nc4ccccc4[nH]3)c3ccccc23)cc1S(=O)(=O)N1CCCCC1	2094	5.2	5.1	1948	2547*	0.1
Cc1nnc(SCC(=O)NNC(=O)CC#N)[nH]c1=O	1579	-1.8	1.5	1398	1493	-1.0
CCOC(=O)C1=C(C)Nc2ccccc2N=C1NC(=O)C(c1ccccc1)c1ccccc1	2300	4.2	9.6	1768	2077*	3.3
Cc1ccc(CNC(=O)C2CN(S(C)(=O)=O)c3cc(Cl)ccc3O2)cc1 (centres undefined)	1520	-0.9	-5.3	1555	1713	0.8
Clc1cccc(Nc2nc(-c3cccnc3)cs2)c1	1732	6.6	8.3	1525	1788	7.2
COc1cc(C2C(C(C)=O)=C(O)C(=O)N2CCN(C)C)ccc1O (centres undefined)	.	6.3	1.9	1429	.	-1.4
Cc1cc(C(=O)NCCN2C(=O)S/C(=C\c3cccs3)C2=O)ccc1[N+](=O)[O-]	2048	6.4	3.7	1695	1613	4.2
COc1ccc(NS(=O)(=O)c2ccc(N3CCCC3)c(NC(=S)Nc3cccc(S(=O)(=O)N(C)C)c3)c2)cc1	2504*	4.1	-8.0	1957	2049	-2.6
Cc1ccc(C(=O)CSc2nc(-c3ccccc3)ccc2C#N)cc1	2016	9.1	5.3	1714	1806	0.8
O=C(Cc1sc(-c2ccccc2)nc1-c1ccccc1)Nc1ccc(Cl)cc1	.	6.4	-1.3	1545	.	-0.7
COC(=O)CSc1nc2cc3c(cc2cc1C#N)OCO3	.	80.6*	3.4	1413	.	17.8
CC1Cc2ccccc2N1C(=O)CSc1nnc(-c2ccccc2)c(-c2ccccc2)n1 (centres undefined)	.	-2.7	0.3	3425*	.	2.4
SMILES	SRC1 TRFRET art	PPARg SRC1 recr	PPARg SRC2 recr	SRC2 TRFRET art	SRC3 TRFRET art	PPARg SRC-3 ag
Cn1cc(CNCc2cn(C)nc2-c2ccc(C3CCCCC3)cc2)cn1	1659	1.8	13.8	1597	1620	2.2
CCOc1ccc(Br)cc1C(=O)N/N=C/c1ccc([N+](=O)[O-])cc1	1882	8.9	11.8	1653	1542	3.4
CC1Cc2ccccc2N1C(=O)CSc1nnnn1-c1ccc2c(c1)OCCO2 (centres undefined)	.	6.9	17.7	2058*	.	2.9
Cc1nc2ccsc2c(=O)n1-c1ccc(Cl)cc1	1822	7.2	-3.2	1539	1783	1.6
O=C(COc1ccc(/C=N/NC(=O)c2cc3ccccc3o2)cc1Br)Nc1ccccc1	.	5.8	63.0*	3281*	.	9.0
COc1ccccc1CNCC(=O)N1CC(=O)Nc2ccccc21	1748	6.1	-0.7	1457	1455	9.1
CCOC(=O)CNC(=O)N1CCCC(CCC(=O)NCc2ccc(F)c(F)c2)C1 (centres undefined)	1759	9.5	0.9	1433	1673	-3.9
COc1ccc(Br)cc1C(=O)N/N=C/c1ccc([N+](=O)[O-])cc1	2467*	30.1*	5.4	1717	1795	-0.3
CCS(=O)(=O)N1CCN(c2nc(-c3ccccc3)cs2)CC1	1774	8.9	5.3	1453	2121*	10.1
C=CCn1c(-c2csc(-c3ccc(Cl)cc3)n2)n[nH]c1=S	.	7.1	10.2	1851	.	12.6
O=C(C1=C[C@@H](c2ccc(Br)cc2)C[C@@H](OCCCCO)O1)N1CCN(Cc2ccc3c(c2)OCO3)CC1	1764	1.1	6.2	1592	1729	31.4*
O=C(NCc1ccco1)c1cc(-c2cccnc2)nc2ccccc12	2325*	3.4	11.8	1779	1623	-3.7
CCCCC(CC)Cn1c2nc3ccccc3nc2c2c(=N)oc(C)nc21 (centres undefined)	.	-4.4	47.6*	2312*	.	-7.5
CCO[C@H]1OC(C(=O)N2CCN(C)CC2)=C[C@@H](C)[C@@H]1CCCO	1739	4.6	6.4	1659	1440	-1.1
CN1/C(=C\C(=O)COC(=O)Cn2nnc(-c3ccccc3)n2)C(C)(C)c2ccccc21	.	10.4	9.0	2474*	.	5.1
CCc1ccc(N2CSC3=C(C#N)C(c4cccs4)CC(=O)N3C2)cc1 (centres undefined)	2307	10.1	35.5*	2462*	1937	7.8
CC(=O)c1cc(C#N)c(N2CCOCC2)nc1C	1762	7.3	-2.6	1670	1579	5.5
CCOC(=O)c1cnc2c(C(F)(F)F)cccc2c1N1CCOCC1	.	-9.0	-0.8	1583	.	-3.0
CC(C)OC(=O)CSc1nc2cc3c(cc2cc1C#N)OCO3	.	54.2*	2.7	1557	.	5.5
C(=N\Nc1nc(Nc2ccccc2)nc(N2CCCCC2)n1)/c1ccco1	1797	-1.5	-4.9	1737	1600	2.9

Source: PubChem
